# Source: ChEMBL document CHEMBL1201862, “PubChem BioAssay data set” (2004)
# Hit rate of the full screen: of about 400,000 compounds, about 2,100 (0.53%) were called active. Not shown: some 14% with an inconclusive outcome. No rule for the calls is given here. Only a selection was taken, and actives are over-represented in it overall.
# Target: Ataxin-2 (Homo sapiens) (UniProt Q99700)
# Experiment: qHTS for Inhibitors of ATXN expression.
# Type: functional
# Ataxin-2 (Homo sapiens), sequence (Q99700 whole entry): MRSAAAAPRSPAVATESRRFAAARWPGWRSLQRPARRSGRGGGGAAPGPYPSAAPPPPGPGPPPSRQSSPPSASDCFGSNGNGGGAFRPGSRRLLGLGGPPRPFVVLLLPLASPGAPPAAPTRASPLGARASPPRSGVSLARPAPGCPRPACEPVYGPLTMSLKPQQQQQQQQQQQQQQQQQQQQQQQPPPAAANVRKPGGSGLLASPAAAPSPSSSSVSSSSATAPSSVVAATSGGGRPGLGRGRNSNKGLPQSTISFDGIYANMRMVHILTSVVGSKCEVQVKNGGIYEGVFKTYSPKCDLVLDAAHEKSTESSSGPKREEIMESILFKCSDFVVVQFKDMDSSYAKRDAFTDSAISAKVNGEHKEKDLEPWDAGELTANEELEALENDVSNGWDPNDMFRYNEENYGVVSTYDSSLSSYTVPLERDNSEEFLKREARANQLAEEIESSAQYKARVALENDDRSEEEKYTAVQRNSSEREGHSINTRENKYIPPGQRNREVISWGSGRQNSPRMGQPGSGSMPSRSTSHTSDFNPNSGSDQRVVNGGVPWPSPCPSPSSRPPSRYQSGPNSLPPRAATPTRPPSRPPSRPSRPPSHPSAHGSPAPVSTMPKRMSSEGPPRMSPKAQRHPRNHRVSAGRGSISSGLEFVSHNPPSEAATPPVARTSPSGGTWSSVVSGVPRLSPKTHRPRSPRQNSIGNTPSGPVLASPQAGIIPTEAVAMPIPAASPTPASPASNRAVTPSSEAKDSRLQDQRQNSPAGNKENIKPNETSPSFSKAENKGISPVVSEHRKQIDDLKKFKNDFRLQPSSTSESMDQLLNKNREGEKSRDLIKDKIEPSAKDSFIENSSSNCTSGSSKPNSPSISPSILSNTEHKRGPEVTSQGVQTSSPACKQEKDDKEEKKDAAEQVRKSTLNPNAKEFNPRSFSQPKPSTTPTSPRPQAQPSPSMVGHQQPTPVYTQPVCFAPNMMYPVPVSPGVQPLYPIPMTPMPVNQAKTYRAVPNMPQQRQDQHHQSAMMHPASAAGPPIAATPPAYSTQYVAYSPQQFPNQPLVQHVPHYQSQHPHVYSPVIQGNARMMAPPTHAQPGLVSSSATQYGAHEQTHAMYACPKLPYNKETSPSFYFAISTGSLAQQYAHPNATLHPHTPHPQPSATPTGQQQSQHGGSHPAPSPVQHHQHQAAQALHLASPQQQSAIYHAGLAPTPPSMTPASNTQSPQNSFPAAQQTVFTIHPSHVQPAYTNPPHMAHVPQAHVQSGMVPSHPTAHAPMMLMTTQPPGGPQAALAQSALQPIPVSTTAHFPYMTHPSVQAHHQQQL
row,SMILES,Potency
1,CCc1cc(=O)oc2c(CN3CCCC3)c(O)c(Cl)cc12,inactive
2,COc1ccc(-c2oc(NC(=O)CCl)c(C#N)c2-c2ccc(OC)cc2)cc1,31.6 µM (active)
3,CC1=C(C(=O)OC(C)C)C(c2ccc(Cl)cc2)n2c(s/c(=C\c3ccc(OCC(=O)O)cc3)c2=O)=N1 (configuration not stated),inactive
4,Cc1ccc2nc3c(cc(C(=O)NCC4CCCO4)c(=N)n3C3CCCC3)c(=O)n2c1 (configuration not stated),inactive
5,Cc1ccc(S(=O)(=O)NCCC(=O)Oc2ccc3ccc(=O)oc3c2)cc1,inactive
6,O=C1C(=O)c2ccccc2C(O)=C1CCCCl,25.1 µM (active)
7,COc1cc(/C=C2/NC(=O)N(Cc3ccccc3F)C2=O)ccc1O,inactive
8,COc1ccc(/C=C/C(=O)NCC(=O)N/N=C/c2cccnc2)cc1,inactive
9,O=C1/C(=C/c2ccco2)SC(=S)N1CCC(=O)N1CCCCC1CCO (configuration not stated),17.8 µM (active)
10,CCN(CC)c1ccc2c(C)c(-c3ccc(N)cc3)c(=O)oc2c1,inactive
11,N=C(NOC(=O)c1ccc2ccccc2c1)c1ccccc1Cl,39.8 µM (active)
12,O[C@H]1C[C@H](c2ccc(Cl)cc2)N(Cc2cccs2)C[C@@H]1n1cc(-c2ccc(F)cc2)nn1,25.1 µM (active)
13,C=CC[C@@H](CC(=O)NCCO)C(=O)N[C@H](COC(=O)[C@@H](CC=C)Cc1ccc(F)cc1)Cc1c[nH]c2ccccc12,35.5 µM (active)
14,CCOc1ccc(-c2cnc3ccccc3n2)cc1,inactive
15,CCCN1CCN(c2ncnc3sc(C(=O)Nc4ccc(C(C)C)cc4)c(C)c23)CC1,31.6 µM (active)
16,CCOC(=O)C1CCN(S(=O)(=O)c2ccc3c4c(cccc24)C(=O)N3CC)CC1,inactive
17,CCCCC[C@H](O)/C=C/C1C(=O)C=C[C@H]1C/C=C\CCCC(=O)OC (some centres not stated),35.5 µM (active)
18,COCC/N=C1/Sc2nc3ccc(C)cc3cc2CN1Cc1cccs1,inactive
19,CCCn1nc(NC(=O)C(C)(C)C)c2cc3cc(OC)ccc3nc21,inactive
20,Cc1ccc(C(=O)O)cc1N1C(=O)c2cccc3c([N+](=O)[O-])ccc(c23)C1=O,inactive
21,O=C(Nc1cccc(NC(=O)c2cccc([N+](=O)[O-])c2)n1)c1cccc([N+](=O)[O-])c1,inactive
22,CC(=O)Oc1c(-c2ccc(Br)o2)oc2ccccc2c1=O,inactive
23,Cc1ccccc1C(=O)OC1CCN(C)CC1,inactive
24,CCN1CCc2c(sc(NC(=O)Nc3ccc(Cl)c(Cl)c3)c2C(N)=O)C1,inactive
25,O=c1cc(-c2ccccc2)c2ccc(O)cc2o1,inactive

row,SMILES,Potency
1,COc1ccc(CCn2c(=N)c(C(=O)NCC3CCCO3)cc3c(=O)n4ccccc4nc32)cc1 (configuration not stated),15.8 µM (active)
2,COc1ccc(/C=C/C(=O)Oc2ccc(/C=N/NC(=O)c3ccccc3)cc2)cc1OC,31.6 µM (active)
3,Cc1ccc2nc3nc(NCC4CCCO4)c(C(=O)NC4CCCC4)cc3c(=O)n2c1 (configuration not stated),inactive
4,Cc1cccn2c(=O)c3cc(C(=O)NC(C)c4ccccc4)c(=N)n(CCOCCO)c3nc12 (configuration not stated),inactive
5,CC1CN(Cc2cc(=O)oc3cc(O)c(Cl)cc23)CC(C)O1 (configuration not stated),inactive
6,Cc1cccc(OCC(O)Cn2ccnc2C)c1 (configuration not stated),inactive
7,CCCCc1c(-c2ccccc2)ncn1CCc1ccccc1OC,35.5 µM (active)
8,O=C(Nc1nnc(C(F)(F)F)s1)c1c(F)cccc1F,inactive
9,O=C(COC(=O)COc1cccc2ccccc12)NCC(F)(F)F,inactive
10,Cc1ccc2c(c1)C(c1ccccc1)N(C(=O)COc1ccc(Cl)cc1Cl)CC(=O)N2 (configuration not stated),28.2 µM (active)
11,COc1ccc(CNC[C@@H](CCCCN(C)Cc2ccc(OC)cc2)N2C[C@H](c3ccccc3)N(CCc3ccc(Cl)c(Cl)c3)C(=O)C2=O)cc1,25.1 µM (active)
12,CSc1nn(Cc2ccc(Br)cc2)c(N(C(C)=O)C(C)=O)c1S(=O)(=O)c1ccccc1,28.2 µM (active)
13,CCN(CC)S(=O)(=O)c1ccc(C(=O)OCCN2C(=O)c3cccc4c(N5CCOCC5)ccc(c34)C2=O)cc1,inactive
14,CNC(=O)c1sc(N2N=C3/C(=C\c4ccccc4)CCCC3C2c2ccccc2)nc1C (configuration not stated),inactive
15,Nn1c(SCC(=O)Nc2c(F)cc(F)cc2Br)nnc1C1CCCCC1,inactive
16,COc1ccc(-c2cc(C(=O)Oc3ccccc3)c3cc(C)ccc3n2)cc1,35.5 µM (active)
17,CSc1nsc(SCC(=O)NCc2ccc(C)cc2)n1,inactive
18,O=[N+]([O-])c1ccc(N(c2ccccc2)c2ccccc2)cc1,inactive
19,CC(C)(C)c1ccc(C(=O)O/N=C(\N)Cc2cccs2)cc1,31.6 µM (active)
20,COc1ccc(CNc2cc(C)nc3ccc(OC)cc23)cc1,inactive
21,Cc1cccc(C2=NN(c3ccccc3)[C@@H](C(=O)N3CCOC3=O)[C@@H]2c2ccc(F)cc2)c1,inactive
22,COc1cc(/C=C2/CCC/C(=C\c3cc(O)c(OC)c(Cl)c3)C2=O)cc(Cl)c1O,39.8 µM (active)
23,Clc1ccccc1N1CCN(Cc2ccco2)CC1,inactive
24,O=C(NC(=O)c1ccccc1Cl)C(=O)Nc1ccc(Cl)cc1,inactive
25,CCCCCCc1cc2cc(-c3nnc(-c4ccccc4)o3)c(=O)oc2cc1O,inactive

row,SMILES,Potency
1,CCCn1/c(=N\C(=O)c2c(-c3c(F)cccc3Cl)noc2C)c(C(=O)OCC)cc2c(=O)n3ccccc3nc21,inactive
2,COC(CN(C)C(=O)c1cn(C)c2ccc(S(=O)(=O)N(C)C3CCCCC3)cc2c1=O)OC,inactive
3,COc1ccc(C2=CC(c3ccc(C)cc3)n3nnnc3N2)cc1 (configuration not stated),inactive
4,CC(NC1=NS(=O)(=O)c2ccccc21)C(=O)Nc1ccc(F)cc1Cl (configuration not stated),inactive
5,Cc1ccc(OCCCCN2CCCCC2)cc1,inactive
6,COCCNC(=O)c1c(N)n(-c2cccc(C)c2)c2nc3ccccc3nc12,inactive
7,COC(=O)C1=CN(Cc2ccc(OC)c(OC)c2)C=C(C(=O)OC)C1c1cccs1,inactive
8,CN(C)CCCNc1cc(C(C)(C)C)nc2c(-c3ccc(Cl)cc3)cnn12,39.8 µM (active)
9,COc1cccc(CN(C)C(=O)c2cc(S(=O)(=O)N3CCCC3)ccc2C)c1OC,inactive
10,CC(C)N1CCC(N2CCN(Cc3cccc4nonc34)CC2CCO)CC1 (configuration not stated),inactive
11,Nc1c(N(CCC2=CCCCC2)C(=O)COc2ccc(F)cc2Cl)c(=O)[nH]c(=O)n1Cc1ccccc1,11.9 µM (active)
12,CCOC(=O)/C(C#N)=C(C)/C=C1\Sc2ccccc2N1CC,inactive
13,CN(C)CCOCCOc1ccc(Cl)c2ccccc12,inactive
14,CN1C(=O)NC(NS(=O)(=O)c2ccc(N)cc2)(C(F)(F)F)C1=O (configuration not stated),inactive
15,O=C(Cc1cccs1)Nc1ccc(F)c(S(=O)(=O)N2CCOCC2)c1,inactive
16,Cc1ccc(O)c(NN=C2C(=O)CC(C)(C)CC2=O)c1,20 µM (active)
17,CC1CCN(S(=O)(=O)c2ccc3c4c2CC(=O)N4CC(C)S3)CC1 (configuration not stated),31.6 µM (active)
18,Cn1cnc([N+](=O)[O-])c1S(=O)(=O)Oc1ccc(Cl)cc1,31.6 µM (active)
19,O=C(NCCc1ccc(Cl)cc1)c1ccc2c(c1)N(Cc1ccc(F)cc1Cl)C(=O)CS2,14.1 µM (active)
20,O=C(N/N=C\c1c(O)ccc2ccccc12)c1cncc(Br)c1,inactive
21,CCN(C(=O)c1cc2c(=O)n3ccccc3nc2s1)C1CCCCC1,inactive
22,COc1ccc(C(=O)Nc2cccc(/C=C/c3nc(O)c4ccccc4n3)c2)cc1,25.1 µM (active)
23,COc1ccc(OC)c(CN2CCN(Cc3cc(=O)oc4cc(O)ccc34)CC2)c1,inactive
24,Cc1ccc(C(=O)CC(=O)c2ccccc2C)c(O)c1,inactive
25,COc1cccc2c1cc1c(=O)n(CC(=O)NCCCN3CCN(C)CC3)nc(C)n12,inactive

row,SMILES,Potency
1,COc1c(OC)c2nc(O)cc3c4ccccc4n(c1=O)c23,inactive
2,CCCCCCn1c(=O)n2n(c1=O)C[C@]1(OC(=O)NCC3CCCCC3)CN(S(=O)(=O)c3ccc(C)cc3)C[C@]1(O)C2,31.6 µM (active)
3,COc1ccccc1C(=O)OCC(=O)NC(=O)NC1CCCC1,inactive
4,Cc1cc(NC(=O)CN(C)S(=O)(=O)c2ccc3c(c2)CCCC(=O)N3)ccc1Br,31.6 µM (active)
5,CC(C)C(NC(=O)c1c(F)cccc1F)C(=O)NCCc1ccc(S(N)(=O)=O)cc1 (configuration not stated),inactive
6,Cc1c(NC(=O)Nc2ccc(Cl)c(Cl)c2)sc(=S)n1C,39.8 µM (active)
7,O=C1/C(=C/c2cccc(F)c2)Oc2cc(O)ccc21,inactive
8,O=C1/C(=C\NCc2ccccn2)c2ccccc2C(=O)N1c1ccccc1Cl,inactive
9,COc1cccc(NC(=O)N2CCCC2C(=O)Nc2cc(C)ccc2OC)c1 (configuration not stated),inactive
10,Cc1ccc(Sc2ncccc2C(=O)N(C)Cc2cccs2)c(C)c1,inactive
11,CC(C)(C)OC(=O)NNc1c2ccccc2nc2ccccc12,inactive
12,COc1ccc(C(=O)Nc2ccccc2N2CCOCC2)cc1S(=O)(=O)N1CCOCC1,inactive
13,C/C(=N\NC(=O)C1(C)CC1(Br)Br)c1cccc(NC(=O)c2ccc(C)o2)c1 (configuration not stated),35.5 µM (active)
14,Oc1ccc(Cl)cc1/C=N/c1ccc2c3c(cccc13)CC2,inactive
15,O=C(/C=C/c1cn(CC(O)CN2CCc3ccccc32)c2ccccc12)c1ccc(Br)cc1 (configuration not stated),inactive
16,Cc1ccc2[nH]c(NC3=NC(=O)c4ccccc43)nc2c1,inactive
17,O=C(Cn1c(C(F)(F)F)nc2ccccc21)Nc1ccccc1C(=O)O,inactive
18,O=C(Cn1c2ccccc2c(=O)c2ccccc21)N/N=C/c1ccc(N2CCCC2)c([N+](=O)[O-])c1,39.8 µM (active)
19,CC[C@H]1C(c2ccc(F)cc2)=NN(c2ccccc2)[C@@H]1CO,inactive
20,Cc1ccc(/N=c2\oc3cc(O)ccc3cc2C(N)=O)cc1,inactive
21,Cc1cc2c(cc1C)C(=O)C(=O)N2,inactive
22,CC1(C)C(=O)Nc2ccccc2N1C(=O)COC(=O)Cc1ccc(Cl)c(Cl)c1,inactive
